Assay in all cases: NCI-60 one-dose screen, 48 h (100 = growth as untreated, 0 = no growth, -100 = all killed)
One assay relates to SK-MEL-2 melanoma. To be noted: 10 µM unless noted.
Another assay has as its system EKVX NSCLC. The following applies: 10 µM unless noted.
The test system of the next assay is SN12C renal. The following applies: 10 µM unless noted.
For another assay, the system named is UO-31 renal. To be noted: 10 µM unless noted.
The subject of another assay is TK-10 renal. To be noted: 10 µM unless noted.
The next assay relates to ACHN renal. To be noted: 10 µM unless noted.
For another assay, the system named is CAKI-1 renal. To be noted: 10 µM unless noted.
The next assay has as its system CCRF-CEM leukemia. To be noted: 10 µM unless noted.
Another assay deals with MOLT-4 leukemia. To be noted: 10 µM unless noted.
A further assay deals with SR leukemia. The following applies: 10 µM unless noted.
In another assay the test system is RPMI-8226 leukemia. The following applies: 10 µM unless noted.
In a further assay the test system is OVCAR-8 ovarian. The following applies: 10 µM unless noted.
The subject of a further assay is OVCAR-5 ovarian. To be noted: 10 µM unless noted.
The test system of a further assay is SK-OV-3 ovarian. To be noted: 10 µM unless noted.
A further assay relates to IGROV1 ovarian. To be noted: 10 µM unless noted.
Another assay has as its system OVCAR-3 ovarian. The following applies: 10 µM unless noted.
The test system of a further assay is NCI/ADR-RES ovarian. The following applies: 10 µM unless noted.
For another assay, the system named is HS 578T breast. The following applies: 10 µM unless noted.
For another assay, the system named is OVCAR-4 ovarian. To be noted: 10 µM.
For the next assay, the system named is A498 renal. The following applies: 10 µM unless noted.

Our source for the growth values is PubChem BioAssay (NCI).

Each structure is given as a SMILES string. The panel holds about 83,000 compounds, 20% with a hit somewhere; the sample as a whole holds those more often.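 Step 1: grow cells in 96-well plates. Step 2: add test compound at a single concentration. Step 3: incubate 48 h. Step 4: record percent growth.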 Values without a mark were called inactive. Active and inactive are the calls of the source. The calls were made as follows: active = growth percent below 10; inactive = the rest.

For the compound `C=C(C)[C@@H]1CC[C@]2(C(N)=O)CC[C@]3(C)[C@H](CC[C@@H]4[C@@]5(C)C/C(=C/c6cccnc6)[C@H](O)C(C)(C)[C@@H]5CC[C@]43C)[C@@H]12`, the growth with SK-MEL-2 melanoma is -13.2% [100 µM] (active); in the assay with EKVX NSCLC, 33.8% [100 µM]; with SN12C renal, 20% [100 µM]; in the assay with UO-31 renal, 12.2% [100 µM]; in the assay with TK-10 renal, 32.5% [100 µM]; in the assay with ACHN renal, 9.24% [100 µM] (active). In addition, the growth is 10.7% [100 µM] in the assay on CAKI-1 renal; 5.5% [100 µM] (active) in the assay with CCRF-CEM leukemia; 1.99% [100 µM] (active) in the assay with MOLT-4 leukemia; 12.8% [100 µM] in the assay with SR leukemia; 13.1% [100 µM] in the assay with RPMI-8226 leukemia; 21.9% [100 µM] in the assay on OVCAR-8 ovarian. Moreover, the growth was 14.1% [100 µM] in the assay on OVCAR-5 ovarian; 31.6% [100 µM] in the assay with SK-OV-3 ovarian; 17.5% [100 µM] in the assay with IGROV1 ovarian; 29.1% [100 µM] in the assay with OVCAR-3 ovarian; 11.3% [100 µM] in the assay on NCI/ADR-RES ovarian.
`CC1(C)CC[C@]2(C(=O)O)CC[C@]3(C)[C@H](CC[C@@H]4[C@@]5(C)CCC(=O)C(C)(C)[C@@H]5CC[C@]43C)[C@H]2[C@H]1OC(=O)C(F)(F)F`: the growth is -71.8% [100 µM] (active) in the assay on SK-MEL-2 melanoma; -69.6% [100 µM] (active) in the assay on EKVX NSCLC; -82.1% [100 µM] (active) in the assay with SN12C renal; -96.4% [100 µM] (active) in the assay with UO-31 renal; -84.1% [100 µM] (active) in the assay with TK-10 renal; -94.1% [100 µM] (active) with ACHN renal. Besides, the growth in the assay on CAKI-1 renal was -71.2% [100 µM] (active); with CCRF-CEM leukemia, -25% [100 µM] (active); in the assay on MOLT-4 leukemia it was -26.4% [100 µM] (active); with SR leukemia it was 14.6% [100 µM]; in the assay on RPMI-8226 leukemia, -42.9% [100 µM] (active); in the assay with OVCAR-8 ovarian, -81.4% [100 µM] (active). Besides, the growth in the assay with OVCAR-5 ovarian is -53.1% [100 µM] (active); with SK-OV-3 ovarian it was -2.75% [100 µM] (active); in the assay with IGROV1 ovarian, -64.7% [100 µM] (active); in the assay with OVCAR-3 ovarian, -67.4% [100 µM] (active); in the assay on HS 578T breast, -42.1% [100 µM] (active); in the assay on NCI/ADR-RES ovarian, -77.6% [100 µM] (active).
Turning to `C[C@@H](NC(=O)[C@@H](CC(=O)N1CCC(N2CCCCC2)CC1)N1C(=O)[C@@H](N2C(=O)OC[C@@H]2c2ccccc2)[C@H]1/C=C/c1cccc(Cl)c1)c1ccccc1`, the growth in the assay with SK-MEL-2 melanoma was 96.8%; in the assay on EKVX NSCLC, 66.5%; with SN12C renal it was 84.4%; with UO-31 renal it was 58.9%; in the assay with TK-10 renal, 78.9%; in the assay with ACHN renal it was 91.6%. Besides, the growth in the assay on CAKI-1 renal was 69.7%; in the assay with CCRF-CEM leukemia, 50.1%; in the assay on MOLT-4 leukemia, 26.7%; in the assay on SR leukemia it was -22.4% (active); in the assay on RPMI-8226 leukemia, 54.7%; with OVCAR-8 ovarian, 86.8%. Also, the growth with OVCAR-5 ovarian was 115%; in the assay on OVCAR-4 ovarian, 78.6%; in the assay on SK-OV-3 ovarian, 86.7%; in the assay with IGROV1 ovarian it was 86%; in the assay with OVCAR-3 ovarian, 74.4%; with NCI/ADR-RES ovarian, 98%.
As for `Cc1ccc(Oc2c(/C=N/NC(=O)Cn3c(=O)sc4ccccc43)c(C)nn2-c2ccccc2)cc1`, the growth in the assay with SK-MEL-2 melanoma was 75.5%; in the assay with EKVX NSCLC, 38%; in the assay with SN12C renal, 29.5%; in the assay on UO-31 renal it was 25.8%; in the assay with TK-10 renal, 62.4%; in the assay with ACHN renal, 43.2%. Moreover, the growth in the assay with A498 renal was 78.2%; with CCRF-CEM leukemia, 40.8%; in the assay with MOLT-4 leukemia, 8.72% (active); with SR leukemia it was 41.8%; in the assay on RPMI-8226 leukemia, 32.8%; with OVCAR-8 ovarian, 54.8%. In addition, the growth in the assay with OVCAR-5 ovarian was 74.1%; in the assay on OVCAR-4 ovarian it was 46.2%; with SK-OV-3 ovarian, 66.6%; in the assay with IGROV1 ovarian, 44.4%; in the assay with OVCAR-3 ovarian, 54.2%; in the assay with HS 578T breast, 63.2%. In the assay on NCI/ADR-RES ovarian, the growth is 50.2%.
As for `CC1Cc2c(Cl)ncnc2N(C)c2ccc(O)cc21` (configuration not stated), the growth with SK-MEL-2 melanoma is 27%; with EKVX NSCLC, 51.3%; in the assay with SN12C renal, 82.6%; in the assay on UO-31 renal it was 22.5%; in the assay on TK-10 renal, 94.5%; with ACHN renal it was 84.9%. Further, the growth in the assay with CAKI-1 renal is 89.2%; in the assay on CCRF-CEM leukemia, 82.5%; with MOLT-4 leukemia it was 67.6%; in the assay on SR leukemia it was 90.3%; with RPMI-8226 leukemia, 68.5%; in the assay on OVCAR-8 ovarian it was 29.7%. Also, the growth with OVCAR-5 ovarian is 102%; in the assay with OVCAR-4 ovarian, 27%; with SK-OV-3 ovarian it was 31.7%; with IGROV1 ovarian it was 103%; in the assay with OVCAR-3 ovarian it was 50.8%; in the assay on HS 578T breast, 28.8%. Further, the growth with NCI/ADR-RES ovarian is 17.3%.
With `C=C(C)[C@@H]1CC[C@]2(COCCC#N)CC[C@]3(C)[C@H](CC[C@@H]4[C@@](C)(CCCNCCC#N)[C@H](C(=C)C)CC[C@]43C)[C@@H]12`, the growth with SK-MEL-2 melanoma was 10% [100 µM]; in the assay on EKVX NSCLC, 92.9% [100 µM]; with SN12C renal, 27.9% [100 µM]; in the assay on UO-31 renal, 15.3% [100 µM]; with TK-10 renal, 49.7% [100 µM]; in the assay on ACHN renal it was 11.4% [100 µM]. The growth in the assay with CAKI-1 renal was 27% [100 µM]; in the assay with CCRF-CEM leukemia, 1.32% [100 µM] (active); in the assay on MOLT-4 leukemia, 2.22% [100 µM] (active); in the assay on SR leukemia, 19.1% [100 µM]; in the assay with RPMI-8226 leukemia, -37.1% [100 µM] (active); in the assay on OVCAR-8 ovarian it was 3.88% [100 µM] (active). Also, the growth was 36.7% [100 µM] in the assay on OVCAR-5 ovarian; 65.1% [100 µM] with SK-OV-3 ovarian; 7.81% [100 µM] (active) in the assay with IGROV1 ovarian; -0.365% [100 µM] (active) in the assay with OVCAR-3 ovarian; 22.2% [100 µM] with HS 578T breast; 46.3% [100 µM] in the assay with NCI/ADR-RES ovarian.
For `CCCC(NC(=O)OCc1ccccc1)C(=O)O` (configuration not stated), the growth in the assay on SK-MEL-2 melanoma was 128%; in the assay with EKVX NSCLC, 96.5%; in the assay with SN12C renal, 74.3%; in the assay on UO-31 renal, 65.1%; in the assay on TK-10 renal it was 117%; with ACHN renal, 108%. Further, the growth in the assay with A498 renal is 80%; in the assay on CCRF-CEM leukemia, 118%; with MOLT-4 leukemia, 111%; in the assay with SR leukemia it was 121%; in the assay with RPMI-8226 leukemia it was 68.7%; in the assay with OVCAR-8 ovarian it was 93.5%. Further, the growth is 94.8% in the assay with OVCAR-5 ovarian; 106% in the assay on OVCAR-4 ovarian; 119% in the assay with SK-OV-3 ovarian; 106% with OVCAR-3 ovarian; 71.9% with HS 578T breast; 60.4% in the assay on NCI/ADR-RES ovarian.
